# In PubChem BioAssay (NCI):
# The panel holds about 83,000 compounds, 20% with a hit somewhere; the sample as a whole holds those more often.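 Treatment: one concentration, 48 hours, 96-well format. Scoring: percent growth, with anything below 10 considered active.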 A number with no mark means an inactive call. Activity calls are given as the source filed them.
# Test system: SR leukemia
# Assay: NCI-60 one-dose screen, 48 h (100 = growth as untreated, 0 = no growth, -100 = all killed)
# Conditions: 10 µM unless noted
# Method: Growth inhibition of the SR human tumor cell line is measured as a screen for anti-cancer activity. Cells are grown in 96 well plates and exposed to the test compound for 48 hours. Compounds are tested at a single concentration, which is 10^-5 M for most compounds. The reported endpoint is percent growth (GI% or GIPRCNT), where numbers from 0 - 100% represent growth inhibition, and numbers from -100% - 0 represent cell death. For example, a value of 40 represents 60% growth inhibition. A value of 0 means no net growth occurred over the course of the experiment. A value of -40 indicates 40% of cells at the beginning of the experiment died by the end of the experiment. A value of -100 means all cells are dead at the end of the experiment.
# NCI-60 Human Tumor Cell Lines Screen was performed using the standard one-dose NCI protocol, which is described in more detail at https://dtp.cancer.gov/discovery_development/nci-60/default.htm.
# Compounds with GIPRCNT values below 10 were considered active. Activity score was based on GIPRCNT using the following formula: […]
# Score is 0 for GIPRCNT values of 100 or above, 50 for GIPRCNT values of 0, and 100 for GIPRCNT values of -100.
row,SMILES,growth
1,CC1(C)OC2C(CO)OC(n3ccc(=O)[nH]c3=O)C2O1 (stereo not given),99.7%
2,COC(=O)C1(CC(C)=O)NC(=S)NC(=O)C1C#N (stereo not given),99.1%
3,CCCNS(=O)(=O)c1ccc(Cl)cc1,98.9%
4,CCOC(=O)C(COS(C)(=O)=O)(COS(C)(=O)=O)C(=O)OCC,90.9%
5,COc1ccc(/C=N/NC(=O)COCC(=O)N/N=C/c2ccc(OC)cc2)cc1,96.7%
6,COc1cc(-c2ccc(NC(=O)CC(C)=O)c(OC)c2)ccc1NC(=O)CC(C)=O,93.7%
7,CCC1CCC(C)NC1 (stereo not given),109%
8,CC1CCC(C)(C)c2ccccc21 (stereo not given),107%
9,CCOC(=O)N[C@H]1CCc2cc(OC)c(OC)c(OC)c2-c2ccc(SC)c(=O)cc21,3.83% (active)
10,C1CCc2onc(-c3noc4c3CCCCC4)c2CC1,92.4%
11,CCOC(=O)CSCCC#N,94.2%
12,CS(=O)CC(=N\O)/C(CS(C)=O)=N\O (stereo not given),99.8%
13,Cc1nc(C)c(C(=O)O)cc1C(=O)O,100%
14,O=C(CC(CC(=O)c1ccccc1)c1ccccn1)c1ccccc1,92.9%
15,CSc1nc2[nH]ncc2c(=O)[nH]1,95%
16,COC(=O)c1ccc([N+](=O)[O-])c(C)c1,79.8%
17,NNC(=O)c1ccccc1N,156%
18,C/C=C/C1OCC(CC)C(CCC)O1 (stereo not given),102%
19,CN1CCCN(C(c2ccccc2)c2ccc(Br)cc2)CC1 (stereo not given),4.87% (active)
20,CC(=O)OCC1OC(n2cnc3c(=S)nc(N)[nH]c32)C(OC(C)=O)C1OC(C)=O (stereo not given),12.9%

row,SMILES,growth
1,O=C(CCl)Oc1ccc([N+](=O)[O-])cc1,102%
2,Nc1ccc2ccccc2c1-c1c(N)ccc2ccccc12,4.26% (active)
3,CC(=O)Oc1c(Cl)cccc1-c1ccccc1,99.9%
4,CC(O)C(F)(F)C(F)(F)C(F)(F)F (stereo not given),97.6%
5,COc1ccc2c(Cl)cc(NC(=O)Nc3c(C)cccc3C)nc2c1,63.4%
6,CC1(c2ccccc2)CO1 (stereo not given),104%
7,O=[N+]([O-])c1ccc(-c2nc(N(CCO)CCO)c3ccccc3n2)o1,2.69% (active)
8,C=CCc1cc(OC)c(OC)c(OC)c1,107%
9,O=S(=O)(O)c1ccc(O)c(C2CCCCC2)c1,98.3%
10,COc1ccc(-c2csc(NC(=O)Nc3nc(-c4ccc(OC)cc4)cs3)n2)cc1,60.2%
11,CN(CCCN(C)CCC1CCCCC1)CCC1CCCCC1,-36.3% (active)
12,CCCC(=O)c1cccs1,95.8%
13,c1ccc2c(NCCCN3CCN(CCCNc4c5ccccc5nc5ccccc45)CC3)c3ccccc3nc2c1,-3.4% [100 µM] (active)
14,CC(=O)N(CCCCCCN(C(C)=O)C(C)=O)C(C)=O,99.6% [100 µM]
15,CCN(CC)CCCC(C)NC(=S)N/N=C(\C)c1ccccn1 (stereo not given),17.7%
16,C=C(OC(C)=O)c1ccccc1,80.7%
17,CC1CCC(C(C)(C)[N+](C)(C)C)CC1 (stereo not given),94%
18,Cc1onc(-c2c(F)cccc2Cl)c1-c1ncc(-c2ccc(Br)cc2)o1,13.7%
19,Clc1ccc(/C=C/c2ccccn2)cc1,98.2%
20,O=C(CCl)Nc1ccccc1SCc1cc(Cl)cc2c1OCOC2,31.9%
